The target in experiment [1] is Cellular tumor antigen p53 (Homo sapiens) (UniProt P04637). The experiment in a line: Primary qHTS for small molecule compounds that upregulate eGFP-tagged delta133p53alpha (in N-terminal) cells. (AID 2060322). Also: nearly all actives have a fitted effect of over 75% in size. Also: potency is read from the fitted curve at half-maximal effect.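 As to activation: series mostly up to about 56 µM; 0% = DMSO vehicle and 100% = reference activator.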 The conditions noted are these: NCI-H358 eGFP-delta133p53alpha fluorescence, 24 h; activation: stronger effect = higher value. Summed up: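 NCI-H358 cells pre-induced 24 h with 10 ng/ml doxycycline to express N-terminal eGFP-delta133p53alpha, then dosed 24 h at 37C without doxycycline; fixed, Hoechst-stained, GFP intensity by laser scanning cytometry, normalized to DMSO (0%) and 57.5 uM 5-azacytidine (100%).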

Experiment [2] addresses Aldehyde dehydrogenase, mitochondrial (Homo sapiens) (UniProt P05091). The experiment can be described thus: qHTS for Inhibitors of the Aldehyde Dehydrogenase Family (ALDH2) Primary screen (AID 2061308).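 Also: plate controls were vehicle for no effect and reference inhibitor for full effect; nearly all actives have a fitted effect of over 55% in size.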
The target in experiment [3] is Retinaldehyde dehydrogenase 3 (Homo sapiens) (UniProt P47895). The experiment in a line: qHTS for Inhibitors of the Aldehyde Dehydrogenase Family (ALDH1A3) Primary screen (AID 2061315).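 Also: plate controls were DMSO vehicle for no effect and reference inhibitor for full effect.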
Experiment [4] is described as follows: BET inhibitor-based combinations targeting novel dependencies in MECOM-rearranged (r) AML: SET-2 cell line (AID 2202231). Also: nearly all actives have a fitted effect of over 35% in size. Also: potency is read from the fitted curve at half-maximal effect.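 As to viability: plate controls were DMSO treated cells for no effect and wells without cells for full effect.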 To be noted: SET-2 AML cells viability, CellTiter-Glo luminescence, 48 h; viability: stronger effect = lower value, concentration not given here. Summed up:
(§1)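 Here, 11-point titrations of each agent were applied to 500 seeded cells and incubated 48 hr; CellTiter-Glo signal, scaled against DMSO and empty wells, was integrated as AUC, then Z-scored within the individual line.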

Experiment [5] in a line: BET inhibitor-based combinations targeting novel dependencies in MECOM-rearranged (r) AML: HNT-34 cell line (AID 2202234). Also: nearly all actives have a fitted effect of over 35% in size. Also: potency is read from the fitted curve at half-maximal effect. Summed up: (§2)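 Normalized to DMSO and empty-well controls, the luminescence data from CellTiter-Glo after 48 hr drug exposure were fitted across 11 concentrations. Reported metrics are area under the dose-response curve and its Z-transformed form.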
The nature of experiment [6]: BET inhibitor-based combinations targeting novel dependencies in MECOM-rearranged (r) AML: AML-191 cell line (AID 2202236; also: nearly all actives have a fitted effect of over 35% in size; also: potency is read from the fitted curve at half-maximal effect). A digest of the protocol:
as §1

Experiment [7] in a line: BET inhibitor-based combinations targeting novel dependencies in MECOM-rearranged (r) AML: AML-194 cell line (AID 2202237; also: nearly all actives have a fitted effect of over 40% in size; also: potency is read from the fitted curve at half-maximal effect). Summed up:
as §1

The nature of experiment [8]: BET inhibitor-based combinations targeting novel dependencies in MECOM-rearranged (r) AML: UCSD-AML1 cell line (AID 2202235). Also: nearly all actives have a fitted effect of over 40% in size. Also: potency is read from the fitted curve at half-maximal effect. A digest of the protocol:
as §2

The nature of experiment [9]: BET inhibitor-based combinations targeting novel dependencies in MECOM-rearranged (r) AML: MV-4-11 cell line (AID 2202233). Also: nearly all actives have a fitted effect of over 45% in size. Also: potency is read from the fitted curve at half-maximal effect. Summed up:
as §2

Experiment [10] in a line: BET inhibitor-based combinations targeting novel dependencies in MECOM-rearranged (r) AML: OCI-AML3 cell line (AID 2202232). Also: nearly all actives have a fitted effect of over 35% in size. Also: potency is read from the fitted curve at half-maximal effect. To be noted: Potency: OCI-AML3 viability. Summed up:
as §1

Where “and” joins values, the source holds several entries; their conditions need not be identical. Identical values can stand only once. Records with an inconclusive call do not appear. A number with no mark means an inactive call. Calls of active or inactive are those of the source. Calls follow the shape of the dose curve; as a rule, active = well fitted curve in the direction sought with a large enough effect; inconclusive = small, poorly fitted or top-dose-only effect, or another doubt; inactive = no such curve, though single readings can be large; an effect the other way counts as inactive or inconclusive.

Sequence of Cellular tumor antigen p53 (Homo sapiens) (P04637 whole entry, looked up): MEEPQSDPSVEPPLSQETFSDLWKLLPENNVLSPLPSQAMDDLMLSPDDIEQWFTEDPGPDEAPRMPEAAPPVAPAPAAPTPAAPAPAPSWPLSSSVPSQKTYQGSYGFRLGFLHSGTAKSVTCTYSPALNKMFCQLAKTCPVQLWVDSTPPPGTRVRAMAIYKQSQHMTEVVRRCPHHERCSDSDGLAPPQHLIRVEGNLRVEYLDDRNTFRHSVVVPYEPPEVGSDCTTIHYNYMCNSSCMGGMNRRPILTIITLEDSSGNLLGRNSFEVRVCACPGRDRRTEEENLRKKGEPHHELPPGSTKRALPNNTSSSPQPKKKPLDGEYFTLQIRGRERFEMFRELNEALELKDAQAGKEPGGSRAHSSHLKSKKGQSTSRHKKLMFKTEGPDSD

Consider `O=C(NOCC(O)CO)c1ccc(F)c(F)c1Nc1ccc(I)cc1F` (configuration not stated), for which, in experiment [1], the activation is 0.955%. The Potency entry in experiment [2] and in experiment [3] was “inactive” each time. Besides, the viability in experiment [4] is 80.7%. In experiment [5], the Potency is 0.209 µM (active).

For `Clc1ccc(Nc2nnc(Cc3ccncc3)c3ccccc23)cc1`, in [1], the activation is -10.3% and 9.21% and -17%. Besides, the Potency entry in experiment [2], in experiment [3], in experiment [5], in experiment [6] and in [7] was “inactive” in each case. Further, the viability in experiment [4] is 91.3%.

As to `O=C(NCC(=O)N1CCCC1)Nc1ccc2cnccc2c1`, the activation in [1] is 7.14%. Moreover, the Potency result in experiment [2], in experiment [3], in experiment [5], in experiment [8], in experiment [6] and in experiment [7] was “inactive” in each case. Further, in [4], the viability was 109%.

As to `COc1cc2c(N3CCN(C(=O)Nc4ccc(OC(C)C)cc4)CC3)ncnc2cc1OCCCN1CCCCC1`, in experiment [1], the activation is 54% and 21.4%. Further, the Potency entry in [2] and in experiment [3] was “inactive” each time. For the same molecule, in experiment [4], the viability is 95.3%. Besides, the Potency in experiment [9] is 0.59 µM (active); in experiment [8], 16.6 µM (active); in experiment [7] it was 23.5 µM (active).

In the case of `CCN(CCO)CCCOc1ccc2c(Nc3cc(CC(=O)Nc4cccc(F)c4)[nH]n3)ncnc2c1`, in experiment [1], the activation is -6.72% and 29.5%. In addition, the Potency entry in experiment [2] and in [3] was “inactive” in each case. In addition, the viability in experiment [4] is 100%. Also, the Potency is 0.0525 µM (active) in [9] and 0.0934 µM (active) in [6].

Regarding `Cc1c(NC(=O)c2cc(C(N)=O)nc3cc(F)ccc23)c(C(F)(F)F)nn1Cc1ccc(C#N)cc1`, in [1], the activation is 14.3%. Moreover, the Potency result in experiment [2], in experiment [3] and in [8] was “inactive” in each case. The viability in [4] was 101%.

As for `CN(C)CC(C)(C)CNc1nn2c(-c3ccccc3)nnc2cc1C1CCC1`, the activation in [1] was -1.72% and 7.14%. For the same molecule, the Potency entry in experiment [2], in experiment [3], in experiment [9], in experiment [8], in experiment [6] and in [7] was “inactive” throughout. The viability in experiment [4] was 113%.

For the molecule `COCCNCc1ccc(-c2cc3nccc(Oc4ccc(NC(=O)C5(C(=O)Nc6ccc(F)cc6)CC5)cc4F)c3s2)nc1`, the Potency is 19 µM (active) in experiment [1]; 13.2 µM (active) in [4]; 2.95 µM (active) in [5]; 8.33 µM (active) in experiment [8]; 8.33 µM (active) in experiment [6]; 5.25 µM (active) in [7]. Moreover, the Potency result in experiment [2] and in experiment [3] was “inactive” in each case.

In the case of `COc1ccc2c(c1)CC[C@@H](CN(C)CC(=O)O)[C@H]2c1ccccc1`, in experiment [1], the activation was -11.9%. Further, the Potency result in experiment [2], in experiment [3], in experiment [8], in [6] and in experiment [7] was “inactive” each time. In addition, the viability in experiment [4] was 116%.

On to `Cc1cccc(-c2[nH]c(CNc3ccccc3F)nc2-c2ccc3ncnn3c2)n1`, for which the activation in experiment [1] is -27.7%. Also, the Potency entry in [2], in [3], in experiment [8], in [6] and in experiment [7] was “inactive” throughout. The viability in [4] was 100%.

Turning to `COc1cccc(OCCCN)c1-c1cc(Nc2cnc(C#N)cn2)n[nH]1`, the Potency is 26.9 µM (active) in [1]; 0.059 µM (active) in experiment [4]; 0.059 µM (active) in [5]; 0.0093 µM (active) in experiment [8]; 0.0235 µM (active) in experiment [6]. For the same molecule, the Potency entry in [2] and in experiment [3] was “inactive” throughout.

For the molecule `CCCCc1ccc(NS(=O)(=O)c2ccc(C)c(C(=O)N3CCN(c4cccc(C)c4C)CC3)c2)cc1`, in [1], the activation is -4.4%. Further, the Potency result in experiment [2], in [3], in [5], in experiment [8] and in experiment [6] was “inactive” throughout. In experiment [4], the viability was 94.4%.

On to `O=C(Nc1nc2cccc(-c3ccc(CN4CCS(=O)(=O)CC4)cc3)n2n1)C1CC1`, for which the Potency in [1] is 43.2 µM (active) and 34.3 µM (active); in [10] it was 14.8 µM (active); in experiment [9], 3.32 µM (active); in experiment [8], 5.9 µM (active); in experiment [6] it was 9.34 µM (active); in experiment [7], 13.2 µM (active). Moreover, the Potency entry in experiment [2] and in [3] was “inactive” in each case.

Turning to `CC(=O)c1c(C)c2cnc(Nc3ccc(N4CCNCC4)cn3)nc2n(C2CCCC2)c1=O`, the activation in experiment [1] was 46.5% and -19.6%. Further, the activity change, negative = inhibition in [2] was 10.9% [at 5.59 µM]; in experiment [3], -7.36% [at 5.59 µM]. The Potency was 20.9 µM (active) in experiment [10]; 6.61 µM (active) in experiment [9]; 16.6 µM (active) in [5]; 13.2 µM (active) in [8]; 16.6 µM (active) in [6]; 14.8 µM (active) in [7].

In the case of `CCCCC(F)(F)[C@@]1(O)CC[C@H]2[C@H](CC(=O)[C@@H]2CCCCCCC(=O)O)O1`, the activation in experiment [1] was -19.7%. In addition, the Potency result in [2], in experiment [3], in experiment [10], in [8], in experiment [6] and in experiment [7] was “inactive” each time. Moreover, the Potency in experiment [9] was 0.235 µM (active).

For the origin of these results see PubChem BioAssay (NCATS).
